According to PubChem BioAssay AID686979 (National Center for Advancing Translational Sciences (NCATS), 2013):
The whole screen tested about 420,000 compounds, of which about 50,000 (12%) were called active. Inconclusive results (about 26%) are left out. The call rests on the fitted dose curve; in most records, active means well fitted inhibition curve with a large enough effect; inconclusive means small, poorly fitted or top-dose-only effect; inactive means flat fitted curve, though single readings scatter. The entries come from a sample that favours actives as a whole. A call without a number means that no potency is given here.

assay: qHTS for Inhibitors of human tyrosyl-DNA phosphodiesterase 1 (TDP1): qHTS in cells in presence of CPT; conditions: chicken DT40 Tdp1-/-;hTDP1 cells + 20 nM CPT, ATP luminescence, 48 h; series mostly up to 46.2 µM; further: nearly all actives have a fitted effect of over 55% in size
Outline: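 Cell growth measured by CellTiter-Glo luminescence after a minimum 48 h, 37 C compound exposure with 20 nM CPT in Tdp1-knockout DT40 cells stably expressing hTDP1, seeded 400/well; qHTS titration format.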
Potency means the concentration at half of the fitted maximal effect.

| Compound | Potency | activity change, negative = growth inhibition |
| --- | --- | --- |
| O=C(c1ccncc1)N1CCC2(CCCN(C(c3ccccc3)c3ccccc3)C2)CC1 | 16.4 µM (active) | – |
| CN(C)C(=O)CCc1ccc2c3c([nH]c2c1)[C@]1(CCc2ccccc2)[C@@H](C(=O)N2CCCCC2)C[C@H](CC(=O)NCCC2=CCCCC2)C(=O)N1CC3 | 8.2 µM (active) | – |
| O=C(NCC(c1ccc(Cl)cc1)N1CCOCC1)c1ccccc1F (centres undefined) | 16.4 µM (active) | – |
| NS(=O)(=O)c1ccc(CCNC(=O)COC(=O)COc2cccc(C(F)(F)F)c2)cc1 | inactive | – |
| Cc1ccc(CNC(=O)Cn2c(=O)ccc3cc(S(=O)(=O)N4CCCC4)ccc32)cc1 | inactive | – |
| O=C(O)c1ccccc1CSc1nc2ccccc2s1 | inactive | – |
| COc1ccccc1CNC(=O)CSc1nc(=O)n(Cc2ccncc2)c2c1CCC2 | inactive | – |
| CCCCCc1ccc(-c2cn(Cc3ccc4ccccc4c3)nn2)cc1 | inactive | – |
| CN1C(=O)CC(c2ccccc2)C1=O (centres undefined) | inactive | – |
| CO[C@H]1[C@@H]2C=CO[C@@H](O[C@H]3O[C@@H](CO)[C@H](O)[C@@H](O)[C@@H]3O)[C@@H]2[C@@]2(CO)O[C@@H]12 | inactive | – |
| CCC(C)[C@H](NC(=O)N1c2ccccc2NC(=O)[C@@H]1C(C)C)C(=O)N[C@@H](Cc1ccccc1)C(=O)O (some centres undefined) | inactive | – |
| S=C(NCc1cccnc1)Nc1ccc(Cl)cc1Cl | inactive | – |
| CSc1ccc(C(=O)C2CCCN(C(=O)c3ccc(C)nc3)C2)cc1 (centres undefined) | 20.6 µM (active) | – |
| CCOC(=O)CSc1nc2sc3c(c2c(=O)[nH]1)CC(C)(C)OC3 | inactive | – |
| Cc1ccc2oc3c(c(=O)c2c1)C(c1ccc(O)cc1)N(Cc1ccc2c(c1)OCO2)C3=O (centres undefined) | 14.6 µM (active) | – |
| CCOC(=O)N1CCN(Cc2nc3cc(NC(C)=O)ccc3n2C)CC1 | inactive | – |
| O=C(CCSCc1cccc(F)c1)NCc1ccccc1 | inactive | – |
| C#CC(C)(C)NC(=O)CSc1nc2c(c(=O)n(C)c(=O)n2C)n1CCCC | inactive | – |
| Cc1c(CCNC(=O)c2ccc(C(F)(F)F)cc2)sc2nc(-c3ccc(F)cc3)nn12 | inactive | – |
| COc1ccc(N2CC(C(=O)NCCS(=O)(=O)N3CCN(c4ccccc4)CC3)CC2=O)cc1 (centres undefined) | inactive | – |
| Cc1c(NC(=O)/C=C/C(=O)O)cccc1[N+](=O)[O-] | inactive | – |
| Cc1cccc(NC(=S)NCCc2ccc(Cl)cc2)c1C | 18.4 µM (active) | – |
| O=C(Cn1cc(SCc2cccc(Cl)c2)c2ccccc21)N1CCCCC1 | 18.4 µM (active) | – |
| Cc1ccc(S(=O)(=O)N/N=C(\c2ccccc2)C2CC2)cc1 | inactive | – |
| CC(C)[C@@H]1NC(=O)c2cc([N+](=O)[O-])cc(I)c2NCCC[C@@H](C(=O)NC(CC(=O)O)C(N)=O)NC(=O)[C@H](CO)NC1=O (some centres undefined) | inactive | – |
| COc1ccc(CCNS(=O)(=O)c2cn(C)nc2C)cc1 | inactive | – |

| Compound | Potency | activity change, negative = growth inhibition |
| --- | --- | --- |
| CC(Sc1nnc(-c2ccccc2F)n1C1CC1)C(N)=O (centres undefined) | inactive | – |
| O=C(C[C@H]1C/C=C\C[C@@H](NC(=O)OCC2c3ccccc3-c3ccccc32)C(=O)O[C@@H](c2ccccc2)CNC1=O)N[C@H](CO)Cc1ccccc1 | 10.3 µM (active) | – |
| CCc1ccc(N(C(=O)c2csnn2)C(C(=O)NC2CCCCC2)c2cccnc2)cc1 (centres undefined) | inactive | – |
| COc1cccc(C(=O)NCCS(=O)(=O)NCC2CCCO2)c1 (centres undefined) | inactive | – |
| CC(C)(C)c1ccc(SCCc2ccncc2)cc1 | 18.4 µM (active) | – |
| CN(C)CCCNC(=O)c1ccc2[nH]c3ccccc3c2c1 | inactive | – |
| CCCS(=O)(=O)N1CCN=C1SCc1cccc(F)c1 | inactive | – |
| CN1c2ccc(C=O)c3c(C=O)ccc(c23)N(C)C1(C)C | 20.6 µM (active) | – |
| O=S(=O)(c1ccccc1)c1nc(Cc2ccccc2)oc1N1CCOCC1 | inactive | – |
| CCOc1ccc(OCC)c(NC(=O)CCS(=O)(=O)c2ccc(C)cc2)c1 | inactive | – |
| CCOc1ccc(NC(=O)CCC(=O)NNC(=O)NC2CCCCC2)cc1 | inactive | – |
| CCSc1ncc(Cl)c(C(=O)Nc2cc(C)ccc2C)n1 | inactive | – |
| CCCC(O)(c1ccccc1)C(c1ccccc1)c1ccccn1 (centres undefined) | inactive | – |
| Cc1ccc(N2C(=O)CN=C2Nc2nc(C)cc(C)n2)cc1 | inactive | – |
| Cc1cccn2c(=O)c(/C=C(\C#N)S(=O)(=O)c3ccc(Cl)cc3)c(N3CCC(C(N)=O)CC3)nc12 | inactive | – |
| O=C(Nc1ccc(F)cc1)C(=O)c1cn(CC(=O)N2CCOCC2)c2ccccc12 | inactive | – |
| Cc1c(Cl)cnc(NC(=O)COC(=O)C2CCCC2)c1Cl | inactive | – |
| COc1ccc(/C(N)=N/OC(=O)Cc2ccccc2)cc1 | inactive | – |
| Cc1ccc(S(=O)(=O)N2CCCCC2)cc1NC(=O)CCNC(=O)c1ccccc1Cl | inactive | – |
| CC(C)NC(=O)C1(C)CCCCCN1C(=O)c1ccc(-c2ccccc2)cc1 (centres undefined) | 18.4 µM (active) | – |
| COc1ccc(-c2noc(CSc3nnc(-c4ccccc4)n3-c3ccc(F)cc3)n2)c(OC)c1 | 11.6 µM (active) | – |
| C[C@H]1Cn2cnc(C(=O)N[C@@H](Cc3c[nH]c4ccccc34)C(=O)OC(C)(C)C)c2C(=O)N1 | inactive | – |
| Cc1ccc(CNC(=O)CCC(=O)N2Cc3ccccc3Oc3ncccc32)cc1 | inactive | – |
| O=C(COC(=O)c1ccc(F)cc1)Nc1nc2ccc([N+](=O)[O-])cc2s1 | inactive | – |
| COc1cc(C(F)(F)F)nc2c(Br)c(C(C)(C)C)nn12 | inactive | – |
| CCOC(=O)c1cnc2c(C)cc(C)cc2c1Nc1ccc(N2CCOCC2)cc1 | 25.9 µM (active) | – |

| Compound | Potency | activity change, negative = growth inhibition |
| --- | --- | --- |
| CSc1ncc(Cl)c(C(=O)Nc2cc(C)ccc2C)n1 | inactive | – |
| COc1ccccc1-c1n[nH]nc1C1=CC(=O)CC(C)(C)C1 | inactive | – |
| CC(C)c1cc(CN2CCOCC2)cc(C(C)C)c1O | inactive | – |
| CC(C)Sc1nnc([C@H](Cc2ccccc2)NC(=O)OC(C)(C)C)o1 | inactive | – |
| O=S(=O)(NC1CC1)c1ccc(F)c(F)c1 | inactive | – |
| Cc1ccc(NC(=O)CN2C(=O)NC(C)(c3ccc(Cl)cc3)C2=O)c(Br)c1 (centres undefined) | inactive | – |
| C[C@@H]1CN([C@@H](C)CO)S(=O)(=O)c2ccc(-c3ccc(C(=O)N(C)C)cc3)cc2O[C@@H]1CN(C)Cc1ccccc1C(=O)O | inactive | – |
| Cc1cnc(CN(C)C(=O)C2CCC(=O)N(CCc3cccc(F)c3)C2)[nH]1 (centres undefined) | inactive | – |
| Nc1nc(NCc2ccccc2)n(-c2ccccc2)n1 | inactive | – |
| COc1ccc(NC(=S)NCCNC(C)=O)cc1 | inactive | – |
| CC(=O)c1ccc(S(=O)(=O)NCCC(=O)N2CCN(c3ccccn3)CC2)cc1 | inactive | – |
| CN1OC[C@@H]2CN(S(=O)(=O)c3cccc(C(F)(F)F)c3)[C@H](c3ccc(-c4cc5ccccc5o4)cc3)C[C@@H]21 | inactive | – |
| COc1ccccc1NC(=O)CSc1nnc(Cc2cccn2C)n1-c1ccc(F)cc1 | inactive | – |
| O=S(=O)(NCCS(=O)(=O)N1CCN(c2ccccc2)CC1)c1ccc(F)cc1 | inactive | – |
| FC(F)(F)c1ccccc1-c1nc(-n2ccnc2)c2ccccc2n1 | inactive | – |
| Cc1cccc(NC(=O)c2cccnc2Cl)n1 | inactive | – |
| O=c1[nH]nc(SCCS(=O)(=O)c2ccc(F)cc2)n1-c1ccccc1C(F)(F)F | 23.1 µM (active) | – |
| Cc1nc(-c2ccc(Cl)cc2)sc1C(=O)NN | inactive | – |
| Cc1ccc2c(c1)-c1c(cnn1CC(=O)Nc1ccccc1C#N)CO2 | inactive | – |
| CCOC(=O)c1sc(N)c(C#N)c1COC(=O)C1=COCCO1 | inactive | – |
| CC(NS(=O)(=O)c1ccc(Cl)cc1)C(=O)Nc1ccc2c(c1)OCCO2 (centres undefined) | inactive | – |
| CCC(=O)c1ccc(OCC(=O)OCC(=O)N2CCc3ccccc3C2)cc1 | inactive | – |
| Cc1cc(-c2ccc(S(=O)(=O)N3CCc4ccccc4C3)s2)on1 | inactive | – |
| COc1ccc(CN2CC(C(=O)NC3CCCCC3)CC2=O)cc1 (centres undefined) | inactive | – |
| COc1ccc2oc(-c3cccc(NC(=O)CSc4ccc(Cl)cc4)c3)nc2c1 | 20.6 µM (active) | – |
| O=C(Nc1ccc(S(=O)(=O)Nc2ncccn2)cc1)C12CC3CC(CC(C3)C1)C2 | inactive | – |

| Compound | Potency | activity change, negative = growth inhibition |
| --- | --- | --- |
| CC1C(=O)N(Cc2cn(CC3CCCCC3)nn2)CCS(=O)(=O)N1Cc1ccc(-c2cccc(N(C)C)c2)cc1 (centres undefined) | 4.61 µM (active) | – |
| Cc1onc(-c2ccccc2)c1C(=O)N1CCOCC1 | inactive | – |
| COc1ccc(NC(=O)Cn2c(=O)cc(C)c3c(C)nn(-c4cccc(Cl)c4C)c32)cc1OC | inactive | – |
| O=C(Nc1nncs1)c1cccc(S(=O)(=O)N2CCCCC2)c1 | inactive | – |
| Cc1ccc(NC2=C(c3ccc(C(F)(F)F)cc3)C(=O)c3ccccc32)cc1F | 8.2 µM (active) | – |
| CCOC(=O)c1c(NC(=S)NC(=O)/C=C/c2cccs2)sc(C)c1C | 20.6 µM (active) | – |
| CN=C(NC#N)NCCSCc1nc[nH]c1C | inactive | – |
| CNC(=S)NNC(=O)c1ccc(N(C)C)cc1 | inactive | – |
| CC(C)[C@H](NC(=O)N1c2ccccc2NC(=O)[C@@H]1C(C)C)C(=O)N[C@H](C(=O)O)c1ccccc1 | inactive | – |
| CCCNC(=S)N1CCC(NC(=O)C23CC4CC(CC(C4)C2)C3)CC1 | inactive | – |
| CCCCC/C=C\CC1OC1CCCCCCCC(=O)O (centres undefined) | – | 0.0245% [at 0.628 µM] (inactive) |
| O=[N+]([O-])c1ccc(N=NNc2ccc([N+](=O)[O-])cc2)cc1 | inactive | – |
| Cn1nc(-c2ccccc2)c2cc([N+](=O)[O-])ccc21 | inactive | – |
| CS(=O)(=O)Nc1ccccc1C(=O)OCC(=O)NC1CC1 | inactive | – |
| CCc1nc2sc(C(=O)O)c(N)c2c2c1CCCC2 | inactive | – |
| O=C(NCCC1=CCCCC1)c1ccc(-n2cncn2)cc1 | inactive | – |
| Cc1cccc(N2C(=O)c3ccc(C(=O)Nc4cccc(C(=O)O)c4)cc3C2=O)c1 | inactive | – |
| CCC(C(=O)Nc1cccc(-c2nc3cccnc3s2)c1C)c1ccccc1 (centres undefined) | 20.6 µM (active) | – |
| Cc1cccc(OCCC(=O)Nc2ccccc2C(N)=O)c1 | 9.2 µM (active) | – |
| CCCC(=O)Nc1nnc(-c2ccccc2)o1 | inactive | – |
| Cc1ccc(C)c(NC(=S)NNC(=S)Nc2ccc(C(C)C)cc2)c1 | inactive | – |
| O=C(CN1C(=O)COc2ccc(Cl)cc21)N1CCOCC1 | inactive | – |
| ONC(=Nc1ccc(Cl)cc1)c1ccccc1Cl | inactive | – |
| OCC[C@H]1C[C@H](O)[C@@H](O)[C@]2(CCCCO2)O1 | inactive | – |
| CCOc1ccc(N(CC(=O)NCC2CCCO2)S(=O)(=O)c2ccc(C)cc2)cc1 (centres undefined) | inactive | – |
| COc1ccc(-c2cc(C(F)(F)F)nc(S(C)(=O)=O)n2)cc1OC | 2.06 µM (active) | – |
